Test results reported in publication PMC5540273 (PLoS ONE, 2017).

system: CDK4-cyclinD1; details: concentration: 1 μM, replicates: in singlicate; n = 1
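Further: KINOMEscan kinase panel screen.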

Structure (SMILES) | %Inh
COC(=O)c1c(-c2ccccc2)c2cc(C)ccc2c(=O)n1Cc1ccccc1 | 0%
CCc1ccc(-c2ccc3c(c2)-c2nn(C)cc2S(=O)(=O)N3C)cc1 | 14%
O=C(Nc1ccc2c(c1)OCO2)NC1CCN(c2ccnc(NCc3ccc(F)cc3)n2)CC1 [GSK1379859] | 0%
Cc1nnc(-c2ccc(C)c(-c3ccc(C(=O)O)cc3)c2)o1 [GW608005] | 0%
CCCNC(=O)Nc1ccc(Oc2ncnc3ccn(C)c23)cc1 | 0%
CCC(=O)c1c(-c2ccccc2)c2cc(Cl)ccc2c(=O)n1Cc1cc(C(=O)NC2CC2)n(C)n1 | 3%
COc1ccc(CNC(=O)NC2CCN(c3ccnc(Nc4ccc(F)cc4)n3)C2)cc1 (centres unmarked) [GSK1379706] | 52%
CCC(=O)c1c(-c2ccccc2)c2cc(Cl)ccc2c(=O)n1Cc1cc(S(C)(=O)=O)n(CC(F)F)n1 | 0%
COc1cccc(C2=C(Nc3cccc(C(=O)O)c3)C(=O)NC2=O)c1 [SB-390770] | 9%
COc1cc(OC)cc(-c2cc3cnc(N)nc3nc2NC(=O)NC(C)(C)C)c1 | 0%
Nc1ncnc2c1ncn2-c1cccc(F)c1 [SKF-97560] | 27%
CN1C(=O)C(Nc2ccccc2)=C(c2ccccc2)C1=O [SB-300079] | 9%
COc1cc2nccc(Nc3cccc(Oc4ccccc4)c3)c2cc1OC.Cl [GW284543] | 1%
COc1ccc(-c2coc3ccc(-c4nnc(SCc5cccc(C#N)c5)o4)cc23)cc1 | 0%
Cc1ccccc1COc1cc(-n2cnc3cc(Cl)ccc32)sc1C(N)=O [GW813349] | 25%
Nc1ncnc2c1ncn2-c1cccc2ccccc12 [SKF-97184] | 0%
COc1cc2nccc(Nc3ccc(OCc4ccc(NC(C)=O)cc4)cc3)c2cc1OC.Cl [GW440135] | 37%
O=C(Nc1n[nH]c2cc(-c3ccccc3F)ccc12)C1CC1 [SB-733371] | 0%
O=C(NCc1cccs1)c1cc(C(=O)c2c(Cl)cccc2Cl)c[nH]1 [GW823670] | 0%

Structure (SMILES) | %Inh
COc1ccc(Nc2nccc(N3CCC(NS(=O)(=O)c4ccc(NC(C)=O)cc4)C3)n2)cc1 (centres unmarked) [GSK1379729] | 8%
COC(=O)c1c(-c2ccccc2)c2cc(Br)ccc2c(=O)n1Cc1ccc(S(C)(=O)=O)cc1 | 0%
COc1ccc(-c2cc3c(C)nc(N)nc3n([C@H]3CC[C@H](O)CC3)c2=O)cn1 | 0%
Nc1n[nH]c2nnc(-c3ccccc3)c(-c3ccccc3)c12 [GW554060] | 2%
CCS(=O)(=O)c1ccc(OC)c(Nc2ncc(-c3ccc(F)cc3)o2)c1.Cl [GW591947] | 0%
Nc1n[nH]c2ncc(-c3ccccc3)cc12 [SB-517081] | 0%
OCCCNc1nccc(-c2c(-c3cccc(C(F)(F)F)c3)nn3cc(C(F)(F)F)ccc23)n1 [GW630813] | 0%
CCc1nc(-c2cccc(C)c2)c(-c2ccncc2)s1 | 6%
CCC(=O)c1c(-c2ccccc2)c2cc(Cl)ccc2c(=O)n1Cc1cc(S(C)(=O)=O)n(CCC(C)(C)O)n1 | 0%
Cc1ccc(Oc2ccc(Nc3ncnc4cc[nH]c34)cc2C)cn1 | 4%
Nc1nccc2scc(-c3ccc4c(c3)CCN4C(=O)Cc3ccccc3)c12 [GSK2576924] | 0%
Cc1cccc(-c2nc(Nc3ccc4c(cnn4C)c3)c3ccccc3n2)n1 [GW876731] | 0%
COC(=O)c1c(-c2ccccc2)c2cc(Br)ccc2c(=O)n1Cc1ccc(NC(=O)CCC(=O)O)cc1 | 0%
COc1ccc(-c2cc3c(C)nc(N)nc3n([C@H]3CC[C@H](OCCO)CC3)c2=O)cn1 | 0%
O=C(Nc1n[nH]c2nc(-c3ccccc3)c(Br)cc12)C1CC1 [SB-708998] | 0%
COc1cc2ncn(-c3cc(OCCCc4ccccc4)c(C(N)=O)s3)c2cc1OC [GSK205189] | 0%
COc1cc(Nc2ccnc3ccc(C(F)(F)F)cc23)cc(OC)c1OC [GW577382] | 39%
Cc1ccc(-c2ccc3c(ccc4sc5c(c43)NC[C@@H](C)N=C5N(C)C)n2)cn1 | 0%

system: CDK4-cyclinD3; details: concentration: 1 μM, replicates: in singlicate; n = 1

Structure (SMILES) | %Inh
COC(=O)c1c(-c2ccccc2)c2cc(C)ccc2c(=O)n1Cc1ccccc1 | 0%
CCc1ccc(-c2ccc3c(c2)-c2nn(C)cc2S(=O)(=O)N3C)cc1 | 0%
O=C(Nc1ccc2c(c1)OCO2)NC1CCN(c2ccnc(NCc3ccc(F)cc3)n2)CC1 [GSK1379859] | 0%
Cc1nnc(-c2ccc(C)c(-c3ccc(C(=O)O)cc3)c2)o1 [GW608005] | 0%
CCCNC(=O)Nc1ccc(Oc2ncnc3ccn(C)c23)cc1 | 0%
CCC(=O)c1c(-c2ccccc2)c2cc(Cl)ccc2c(=O)n1Cc1cc(C(=O)NC2CC2)n(C)n1 | 0%
COc1ccc(CNC(=O)NC2CCN(c3ccnc(Nc4ccc(F)cc4)n3)C2)cc1 (centres unmarked) [GSK1379706] | 0%
CCC(=O)c1c(-c2ccccc2)c2cc(Cl)ccc2c(=O)n1Cc1cc(S(C)(=O)=O)n(CC(F)F)n1 | 0%
COc1cccc(C2=C(Nc3cccc(C(=O)O)c3)C(=O)NC2=O)c1 [SB-390770] | 0%
COc1cc(OC)cc(-c2cc3cnc(N)nc3nc2NC(=O)NC(C)(C)C)c1 | 8%
Nc1ncnc2c1ncn2-c1cccc(F)c1 [SKF-97560] | 13%
CN1C(=O)C(Nc2ccccc2)=C(c2ccccc2)C1=O [SB-300079] | 0%
COc1cc2nccc(Nc3cccc(Oc4ccccc4)c3)c2cc1OC.Cl [GW284543] | 0%
COc1ccc(-c2coc3ccc(-c4nnc(SCc5cccc(C#N)c5)o4)cc23)cc1 | 0%
Cc1ccccc1COc1cc(-n2cnc3cc(Cl)ccc32)sc1C(N)=O [GW813349] | 3%
Nc1ncnc2c1ncn2-c1cccc2ccccc12 [SKF-97184] | 0%
COc1cc2nccc(Nc3ccc(OCc4ccc(NC(C)=O)cc4)cc3)c2cc1OC.Cl [GW440135] | 0%
O=C(Nc1n[nH]c2cc(-c3ccccc3F)ccc12)C1CC1 [SB-733371] | 0%
O=C(NCc1cccs1)c1cc(C(=O)c2c(Cl)cccc2Cl)c[nH]1 [GW823670] | 0%

Structure (SMILES) | %Inh
COc1ccc(Nc2nccc(N3CCC(NS(=O)(=O)c4ccc(NC(C)=O)cc4)C3)n2)cc1 (centres unmarked) [GSK1379729] | 0%
COC(=O)c1c(-c2ccccc2)c2cc(Br)ccc2c(=O)n1Cc1ccc(S(C)(=O)=O)cc1 | 5%
COc1ccc(-c2cc3c(C)nc(N)nc3n([C@H]3CC[C@H](O)CC3)c2=O)cn1 | 0%
Nc1n[nH]c2nnc(-c3ccccc3)c(-c3ccccc3)c12 [GW554060] | 0%
CCS(=O)(=O)c1ccc(OC)c(Nc2ncc(-c3ccc(F)cc3)o2)c1.Cl [GW591947] | 0%
Nc1n[nH]c2ncc(-c3ccccc3)cc12 [SB-517081] | 5%
OCCCNc1nccc(-c2c(-c3cccc(C(F)(F)F)c3)nn3cc(C(F)(F)F)ccc23)n1 [GW630813] | 0%
CCc1nc(-c2cccc(C)c2)c(-c2ccncc2)s1 | 0%
CCC(=O)c1c(-c2ccccc2)c2cc(Cl)ccc2c(=O)n1Cc1cc(S(C)(=O)=O)n(CCC(C)(C)O)n1 | 20%
Cc1ccc(Oc2ccc(Nc3ncnc4cc[nH]c34)cc2C)cn1 | 0%
Nc1nccc2scc(-c3ccc4c(c3)CCN4C(=O)Cc3ccccc3)c12 [GSK2576924] | 0%
Cc1cccc(-c2nc(Nc3ccc4c(cnn4C)c3)c3ccccc3n2)n1 [GW876731] | 0%
COC(=O)c1c(-c2ccccc2)c2cc(Br)ccc2c(=O)n1Cc1ccc(NC(=O)CCC(=O)O)cc1 | 0%
COc1ccc(-c2cc3c(C)nc(N)nc3n([C@H]3CC[C@H](OCCO)CC3)c2=O)cn1 | 0%
O=C(Nc1n[nH]c2nc(-c3ccccc3)c(Br)cc12)C1CC1 [SB-708998] | 0%
COc1cc2ncn(-c3cc(OCCCc4ccccc4)c(C(N)=O)s3)c2cc1OC [GSK205189] | 0%
COc1cc(Nc2ccnc3ccc(C(F)(F)F)cc23)cc(OC)c1OC [GW577382] | 0%
Cc1ccc(-c2ccc3c(ccc4sc5c(c43)NC[C@@H](C)N=C5N(C)C)n2)cn1 | 0%
